High-throughput results as filed in PubChem BioAssay.
Rows were chosen to be rich in hits. Some 2.2% of all compounds tested hit in one or more screens of this group.
CHT PAM – allosterically activates the human high affinity choline transporter; Q9GZV3; CHT-expressing cells, membrane potential dye, choline EC20; hits give high values; LV-AA mutant CHT in HEK293 cells; B-score at 10 µM; 310,000 compounds, 0.49% hits; AID 488977;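 active = initial fluorescence not abnormally high and integrated response B-score, plate-corrected, over 3 SD above library mean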
AI-2 QS mod – Vibrio harveyi AI-2 quorum sensing modulation; Vibrio harveyi JMH597 AI-2 luminescence/OD600 ratio, 9 h; hits give low values; strain lacks LuxN and CqsS sensors; 0 = neutral-control median; activity change, % at 7.5 µM; 300,000 compounds, 0.4% hits; AID 2094; in the data active = activity change below about -75%, passing the limit was not always enough;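 note: luminescence divided by OD600 gain over 9 h not by final OD600 alone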
Platelet DG rel – platelet dense granule release activity; human platelet-rich plasma, SFLLRN dense granule ATP release, luminescence; inhibition, %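 (compounds screened at 7.5 µM in platelet-rich plasma)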; 300,000 compounds, 0.22% hits;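 active = mean replicate score, as percent of positive control, at or above 50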
CHT block – inhibits the human high affinity choline transporter; Q9GZV3; CHT-expressing cells, membrane potential dye, choline response; hits give low values; B-score at 10 µM; 310,000 compounds, 0.86% hits; AID 488975;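 active = B-score over 3 SD under the library average, and starting fluorescence ratio not unusually high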;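 note: choline stimulus applied at its EC90 after an EC20 pre-addition; B-score computed on integrated fluorescence ratio after choline addition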
VLA-4 inh – inhibition in a human VLA-4 binding assay; VLA-4 expressing cells, ligand binding flow cytometry; inhibition, % (about 7 µM as worked out from the volumes in the protocol); 330,000 compounds, 0.2% hits; in the data active = inhibition above about 50%
HIF act – HIF pathway transcriptional activation; 300,000 compounds, 0.32% hits; U2OS HRE-luciferase reporter, luminescence; normalized: DMSO 0%, desferrioxamine 100%; AID 1910; activation, % at 7.5 µM (by protocol);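 active = mean activation of at least 10% of the iron chelator positive control signal, with at least half of replicates also reaching 10%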
CHT block conf – human CHT inhibition, confirmatory screen; shares compounds with CHT block; CHT-expressing cells, choline membrane potential dye; LV-to-AA substituted CHT, HEK293 cells; CHT activity remaining % of control (hits give low values), % at 10 µM; 2,400 compounds, 70% hits;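 active = choline transporter activity left, mean of duplicates at 10 µM, below buffer-only control mean minus 3 SD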;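 note: depolarization triggered by choline at its EC90 following an EC20 pre-addition; 0% = hemicholinium-3 full block and 100% = buffer-only control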
HEK293 CHT ctr – counter-screen for CHT inhibitors: effect in parental HEK293 cells. AID 493222. shares compounds with CHT block. 2,400 compounds, 4% hits. membrane potential dye, choline response; active = decrease or increase beyond buffer ±3SD. membrane potential ratio readout (active if shifted either direction beyond buffer ±3SD; no single direction) at 10 µM;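 note: parental cells lack the transporter so any hit is non-specific; ratio is peak minus trough fluorescence over baseline after EC90 choline challenge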
Active calls of the source: *; i = inactive; · = no result shown.

SMILES	CHT PAM	AI-2 QS mod	Platelet DG rel	CHT block	VLA-4 inh	HIF act	CHT block conf	HEK293 CHT ctr
COc1cc(-c2nc3ccccn3c2N)ccc1O	i	15.0	-1.4	i	3.3	0.1	·	·
NC1=NC[C@H](Cc2ccc(O)cc2)N1CC1CCCCC1	i	65.3	-4.1	i	11.5	0.1	·	·
CC1C(=O)N(c2ccc(S(=O)(=O)N(C)C)cc2)C1(/C=C/c1ccccc1)C(=O)NC1CCCC1 (stereo not drawn)	i	19.9	6.1	-6.76*	22.8	-0.3	i	i
O=C(CS(=O)(=O)Nc1ccc(F)cc1Cl)Nc1ccc(F)cc1Cl	i	-2.5	2.5	-10.8*	-7.4	1.1	66.1%*	i
COc1cc(/C=C2/C(=O)N(c3cccc(Br)c3)N=C2C)cc(OC)c1O	i	27.2	10.0	-5.17*	-20.9	-0.2	45.3%*	i
c1ccc(Cn2ncc3c(N4CCOCC4)ncnc32)cc1	i	12.2	-0.2	i	-3.6	1.0	·	·
CCOc1ccc2[nH]c3nc(SCC(=O)NC4CC4)nnc3c2c1	i	11.8	-3.4	i	-14.3	5.1	·	·
COCCn1c(-c2ccc(F)cc2)nc2cccnc21	i	17.4	0.2	i	6.7	-0.6	·	·
Cc1ccc(C2CCN(C(=S)Nc3cccc(C)c3)C2)cc1 (stereo not drawn)	i	1.0	-1.1	i	4.8	1.4	·	·
CC1=NOC(=O)/C1=C/c1ccc(O)c(Cl)c1	i	22.1	5.6	-8.62*	11.6	-0.5	26.8%*	i
CCOP(=O)(OCC)C(NC(=O)Nc1c(C)cc(C)cc1C)c1ccccc1 (stereo not drawn)	i	10.2	-2.4	-5.97*	6.9	-0.1	i	i
CN1CCN(NC(=O)c2cn(-c3ccccc3)nc2-c2ccc(OC(F)F)cc2)CC1	i	-1.3	1.9	i	7.2	-0.3	·	·
CCC(=O)N1CCc2nc(-c3ccccc3)sc2C1	i	24.7	1.0	i	-2.1	4.3	·	·
COc1ccccc1CCNC(=O)c1ccc(OC)c(OC2CCN(C(C)C)CC2)c1	i	-2.0	1.1	-12*	-15.7	-0.4	8.6%*	i
CCOC(=O)C1CCN(C(=O)COc2cc(C)c(Br)cc2C)CC1	i	20.7	0.5	-6.47*	-3.8	-0.3	i	i
CCOCCCNC(=O)/C(C#N)=C/c1cc(OC)c(O)c([N+](=O)[O-])c1	i	21.8	-0.2	i	16.6	3.2	·	·
O=C1ON=C(c2ccccc2)/C1=C/c1ccc(O)c(O)c1	i	10.2	-2.0	-6.83*	-3.3	-0.8	32.6%*	i
O=C(NCCCNc1ccc(C(F)(F)F)cc1[N+](=O)[O-])c1ccc(Cl)cc1	i	16.7	14.5	i	-1.4	-0.4	·	·
Cn1ncc2c(N3CCC(Cc4ccccc4)CC3)ncnc21	i	22.8	8.3	-6.64*	-1.3	-0.1	65.7%*	i
COc1ccc(C2(C(=O)Nc3ccc(S(=O)(=O)Nc4nc(C)cc(C)n4)cc3)CCCC2)cc1OC	i	4.2	7.5	-7.7*	1.9	-3.8	28.6%*	i
CC(Sc1ccc(Cl)cc1)C(=O)Nc1ccc2c(c1)OCO2 (stereo not drawn)	i	19.4	0.2	i	-10.4	1.8	·	·
CC(=O)c1ccccc1C(=O)N1CCCC(N2CCN(Cc3ccc4c(c3)OCO4)CC2)C1 (stereo not drawn)	i	16.6	1.8	i	7.9	-0.9	·	·
CCOc1cc(N2CCOCC2)c(OCC)cc1NC(=O)Cc1ccccc1	i	-2.9	7.7	-8.61*	1.5	-0.7	56.6%*	i
C=CCNC(=O)c1onc(CSc2ccc(C(C)C)cc2)c1C(=O)O	i	13.1	6.3	-5.18*	6.4	-1.8	61.1%*	i
CCCCCn1nc(C(=O)OCc2nc(N)nc(Nc3ccccc3)n2)c2ccccc2c1=O	·	·	·	·	3.5	·	·	·
SMILES	CHT PAM	AI-2 QS mod	Platelet DG rel	CHT block	VLA-4 inh	HIF act	CHT block conf	HEK293 CHT ctr
CCC(Oc1ccccc1)C(=O)Nc1ccc(S(=O)(=O)NCC2CCCO2)cc1 (stereo not drawn)	i	-37.7	-6.1	-8.73*	17.5	0.2	39.7%*	i
Cn1c(SCC(=O)NN2C(=O)NC(C)(c3ccccc3)C2=O)nnc1-c1ccncc1 (stereo not drawn)	·	·	·	·	-2.4	·	·	·
O=C(O)c1cnn(-c2nc(-c3cccc([N+](=O)[O-])c3)cs2)c1C(F)(F)F	i	5.2	-4.2	-6.04*	26.1	-0.8	66.0%*	i
COc1cccc(CCNC(=O)c2ccc(OC)c(OC3CCN(C(C)C)CC3)c2)c1	i	39.3	4.6	-13.4*	3.1	0.2	12.0%*	i
COc1ccc(OC)c(-c2nn(-c3ccccc3)cc2C(=O)NCC(c2cccs2)N2CCOCC2)c1 (stereo not drawn)	i	24.1	-10.1	i	-3.8	-0.2	·	·
Cc1occc1C(=O)NNC(=S)NC(=O)COc1ccc(Cl)cc1Cl	i	24.0	-3.7	-9.38*	1.6	0.3	57.7%*	i
O=C1CCCN1c1ccc(N2CCCC2=O)cc1	i	26.3	5.5	i	0.7	-0.7	·	·
COc1cc2c(cc1OC)-c1cc(NC3CCCCCC3)nc(=O)n1CC2	i	17.5	82.2*	-5.13*	3.7	-0.1	22.5%*	i
CCOC(=O)C1CCCN(C2CC(=O)N(c3ccc(N4C(=O)CC(N5CCCC(C(=O)OCC)C5)C4=O)cc3)C2=O)C1 (stereo not drawn)	i	12.5	0.7	i	3.5	0.0	·	·
CCCCNC(=O)/C(C#N)=C/c1cccnc1	i	20.3	-9.6	i	7.9	-0.3	·	·
O=C(C1CCCN(CCCc2ccccc2)C1)N1CCCCC1 (stereo not drawn)	i	20.5	-3.8	i	18.2	-0.2	·	·
CCOC(=O)c1cc(C(=O)NC(C)c2ccccc2)c(C)[nH]c1=O (stereo not drawn)	i	5.1	6.8	-7.39*	6.3	-0.4	14.1%*	i
Clc1ccc(CSc2ncnc3nc[nH]c23)cc1	i	26.4	-0.9	-6.18*	1.1	0.1	i	i
CC(Oc1ccc2ccccc2c1)C(=O)NNC(=O)Nc1ccccc1 (stereo not drawn)	i	-9.4	9.0	i	-9.5	-0.7	·	·
Cc1ccc(-c2nnc(N3CCCCC3)c3ccccc23)cc1S(=O)(=O)N1CCN(C)CC1	i	17.2	3.2	-7.27*	3.8	-1.1	41.9%*	i
Cc1ccccc1Nc1nc(N)nc(COC(=O)C(NC(=O)c2ccco2)C(C)C)n1 (stereo not drawn)	i	6.3	-6.0	-6.2*	3.8	0.2	i	i
